Inconclusive results are not listed. The source made the active and inactive calls. Rule for the calls: active = hit-call score of the fitted dose curve at least 0.9, where 1 is the maximum; inconclusive = response in the unintended direction; inactive = score below 0.9.

Broadly, the AC50 is the concentration at which the activity in the assay is half-maximal.

Test [1] has as its target human Serotonin, 5-Hydroxytryptamine Receptor 7 (5HT7), HTR7 (gene 3363) (UniProt P34969). The test is described as follows: NVS_GPCR_h5HT7: NovaScreen (NVS) G Protein-Coupled Receptor Assay for human Serotonin, 5-Hydroxytryptamine Receptor 7 (5HT7) (AID 2283255).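 Note: hits reduce specific radioligand binding relative to DMSO.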 In short, it runs like this: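 Filter-bound radioactivity counted after 1 h, with loss of specific radioligand binding fitted against DMSO. Membrane protein came from CHO cells expressing human 5HT7. Chemicals were tested first at 25 uM in duplicate, then in concentration series if active.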

The target in test [2] is human Adenosine A2a Receptor (AdoRA2a), ADORA2A (gene 135) (UniProt P29274). The test is described as follows: NVS_GPCR_hAdoRA2a: NovaScreen (NVS) G Protein-Coupled Receptor Assay for human Adenosine A2a Receptor (AdoRA2a) (AID 2283256). In short, it runs like this:
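Compounds screened in duplicate at 25 uM, with actives followed up in concentration series, for displacement of a radioligand from HEK293-derived receptor protein. Bound counts read by filter scintillation at 1.5 hours, DMSO as baseline.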

For test [3], the target named is human Adrenergic, Alpha 2c Receptor (Adra2C), ADRA2C (gene 152) (UniProt P18825). In words: NVS_GPCR_hAdra2C: NovaScreen (NVS) G Protein-Coupled Receptor Assay for human Adrenergic, Alpha 2c Receptor (Adra2C) (AID 2283259). In short, it runs like this:
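Screened first in duplicate at 25 uM, with actives then run as concentration series. Membranes from Sf9 cells were exposed for 1 h, and displacement of radioligand was counted after filtration, using DMSO as baseline.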

Test [4] concerns the target D(1A) dopamine receptor (Homo sapiens) (UniProt P21728). The test is described as follows: NVS_GPCR_hDRD1: NovaScreen (NVS) G Protein-Coupled Receptor Assay for human Dopamine Receptor D1 (DRD1) (AID 2283269). A digest of the protocol: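 HEK293-derived receptor preparation; radioligand competitive displacement; 1 h; filtration + scintillation counting. DMSO = negative control/baseline. Primary: 25 uM, duplicate; secondary: concentration–response for actives.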

Test [5] deals with human Serotonin, 5-Hydroxytryptamine Receptor 5A (5HT5A), HTR5A (gene 3361) (UniProt P47898). The test is described as follows: NVS_GPCR_h5HT5A: NovaScreen (NVS) G Protein-Coupled Receptor Assay for human Serotonin, 5-Hydroxytryptamine Receptor 5A (5HT5A) (AID 2283251). A digest of the protocol: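 Membranes from HEK293 cells, radioligand binding read by filtration and scintillation after 1 h. Single-concentration duplicate testing at 25 uM, then concentration-response for actives; positive-direction fitting relative to DMSO.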
Chain of human Serotonin, 5-Hydroxytryptamine Receptor 5A (5HT5A), HTR5A (gene 3361) (P47898 whole entry, looked up): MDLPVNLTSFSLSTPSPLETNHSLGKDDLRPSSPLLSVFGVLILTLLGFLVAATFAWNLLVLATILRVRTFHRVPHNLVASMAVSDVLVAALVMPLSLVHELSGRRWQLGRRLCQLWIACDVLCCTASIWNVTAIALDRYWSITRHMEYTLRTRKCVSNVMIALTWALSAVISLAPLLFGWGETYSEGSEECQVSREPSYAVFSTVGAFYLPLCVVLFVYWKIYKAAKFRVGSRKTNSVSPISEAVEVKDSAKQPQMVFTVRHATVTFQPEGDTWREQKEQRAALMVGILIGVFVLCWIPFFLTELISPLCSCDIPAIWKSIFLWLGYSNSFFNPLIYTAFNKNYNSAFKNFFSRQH

The target in test [6] is human Adrenergic, Beta 1 Receptor (Adrb1), ADRB1 (gene 153) (UniProt P08588). In words: NVS_GPCR_hAdrb1: NovaScreen (NVS) G Protein-Coupled Receptor Assay for human Adrenergic, Beta 1 Receptor (Adrb1) (AID 2283258). In short, it runs like this:
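Membranes/protein extracted from human neuroepithelioma cells, radioligand competition binding read by filtration and scintillation 2 h post-dose. Single 25 uM duplicate screen, then concentration-response follow-up; DMSO as negative control.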

Test [7] has as its target human Serotonin, 5-Hydroxytryptamine Receptor 2A (5HT2A), HTR2A (gene 3356) (UniProt P28223). In words: NVS_GPCR_h5HT2A: NovaScreen (NVS) G Protein-Coupled Receptor Assay for human Serotonin, 5-Hydroxytryptamine Receptor 2A (5HT2A) (AID 2283249). A digest of the protocol:
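Radioligand displacement on human cortex tissue extract, counted by filtration and scintillation 1.5 h post-dosing. Initial single-concentration screen at 25 uM in duplicate, concentration series in follow-up; DMSO as baseline.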

Test [8] has as its system guinea pig Muscarinic, Peripheral (Mperiperal) Receptor, Non-selective Binding, gene 100379235. In words: NVS_GPCR_gMPeripheral_NonSelective: NovaScreen (NVS) G Protein-Coupled Receptor Assay for guinea pig Muscarinic, Peripheral (Mperiperal) Receptor, Non-selective Binding (AID 2283250). In short, it runs like this:
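Screened in duplicate at 25 uM, hits retested in concentration series to 50 uM max, using bladder membrane radioligand displacement from guinea pig. Filtration and scintillation counting 1 h post-dose, fitted relative to DMSO.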

Test [9] deals with human Adrenergic, Alpha 2A Receptor (Adra2A), ADRA2A (gene 150) (UniProt P08913). The test is described as follows: NVS_GPCR_hAdra2A: NovaScreen (NVS) G Protein-Coupled Receptor Assay for human Adrenergic, Alpha 2A Receptor (Adra2A) (AID 2283257). In short, it runs like this: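 Displacement of a specific radioligand from HT29 membrane protein was counted by filter scintillation after 1 h. Compounds were screened in duplicate at 25 uM, and actives were retested in concentration series. Fitting was positive-direction against DMSO.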
Chain of human Adrenergic, Alpha 2A Receptor (Adra2A), ADRA2A (gene 150) (P08913 whole entry, looked up): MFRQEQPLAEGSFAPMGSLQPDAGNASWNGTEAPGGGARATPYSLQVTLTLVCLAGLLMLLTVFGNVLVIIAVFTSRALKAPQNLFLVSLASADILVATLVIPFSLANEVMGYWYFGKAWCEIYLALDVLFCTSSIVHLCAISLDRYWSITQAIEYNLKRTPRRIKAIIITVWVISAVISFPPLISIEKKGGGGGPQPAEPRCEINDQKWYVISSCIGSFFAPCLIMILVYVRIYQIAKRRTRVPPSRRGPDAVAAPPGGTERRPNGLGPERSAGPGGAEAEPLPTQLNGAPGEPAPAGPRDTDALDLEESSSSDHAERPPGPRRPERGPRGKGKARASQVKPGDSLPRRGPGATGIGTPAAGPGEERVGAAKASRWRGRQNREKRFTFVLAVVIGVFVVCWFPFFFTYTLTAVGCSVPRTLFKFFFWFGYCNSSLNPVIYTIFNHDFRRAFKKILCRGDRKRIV

The target in test [10] is Beta-2 adrenergic receptor (Homo sapiens) (UniProt P07550). The test is described as follows: NVS_GPCR_hAdrb2: NovaScreen (NVS) G Protein-Coupled Receptor Assay for human Adrenergic, Beta 2 Receptor (Adrb2) (AID 2283261). A digest of the protocol:
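Compounds screened in duplicate at 25 uM, then actives in concentration series. Human beta-2 receptor from CHO material, cell-free; radioligand displacement after 1 h measured by filtration and scintillation against DMSO baseline.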

Test [11] deals with human Adrenergic, Beta 3 Receptor (Adrb3), ADRB3 (gene 155) (UniProt P13945). The test is described as follows: NVS_GPCR_hAdrb3: NovaScreen (NVS) G Protein-Coupled Receptor Assay for human Adrenergic, Beta 3 Receptor (Adrb3) (AID 2283262). A digest of the protocol:
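A cell-free filter binding assay read by scintillation counting, with displacement of a specific radioligand measured after 1 hour. The receptor source was SK-N-MC extracts (cells pretreated with isoproterenol and 8-bromo-cAMP). Compounds were first tested at 25 uM in duplicate and then in concentration series.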

The target of test [12] is human Dopamine Receptor D4.4 (DRD4.4), DRD4 (gene 1815) (UniProt P21917). In words: NVS_GPCR_hDRD4.4: NovaScreen (NVS) G Protein-Coupled Receptor Assay for human Dopamine Receptor D4.4 (DRD4.4) (AID 2283264). In short, it runs like this:
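Filter-binding assay with a tritiated or iodinated ligand, cell-free receptor prepared from CHO, 1 hour. Loss of bound radioactivity versus DMSO; single 25 uM duplicate screen, then concentration-response for actives.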

Test [13] addresses human Histamine 1 Receptor (H1), HRH1 (gene 3269) (UniProt P35367). The test is described as follows: NVS_GPCR_hH1: NovaScreen (NVS) G Protein-Coupled Receptor Assay for human Histamine 1 Receptor (H1) (AID 2283268). A digest of the protocol:
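Filter-based scintillation detection of radioligand binding to human H1, 1 h incubation; chemicals screened in duplicate at 25 uM, then concentration-response; signal loss relative to DMSO taken as activity.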

Test [14] addresses human Adenosine A1 Receptor (AdoRA1), ADORA1 (gene 134) (UniProt P30542). The test is described as follows: NVS_GPCR_hAdoRA1: NovaScreen (NVS) G Protein-Coupled Receptor Assay for human Adenosine A1 Receptor (AdoRA1) (AID 2283254). In short, it runs like this:
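Hum. cortical membranes + radioligand, cmpd 1 h; filtration, scintillation count. Readout = decrease vs DMSO. Primary 25 uM dup; hits → conc. series.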

Test [15] addresses guinea pig Opioid, Kappa 1 Receptor (OpiateK), OPRK1 (gene 100135587) (UniProt P41144). The test is described as follows: NVS_GPCR_gOpiateK: NovaScreen (NVS) G Protein-Coupled Receptor Assay for guinea pig Opioid, Kappa 1 Receptor (OpiateK) (AID 2283252).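 Note: active means reduced radioligand binding relative to DMSO.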 In short, it runs like this:
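Radioligand binding to kappa opioid receptor in guinea pig cerebellar membranes, read by filtration and scintillation at 2 h. Compounds first tested in duplicate at 25 uM, then actives in concentration series; signal loss fitted against DMSO.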

Test [16] concerns the target human Serotonin, 5-Hydroxytryptamine Receptor 6 (5HT6), HTR6 (gene 3362) (UniProt P50406). The test is described as follows: NVS_GPCR_h5HT6: NovaScreen (NVS) G Protein-Coupled Receptor Assay for human Serotonin, 5-Hydroxytryptamine Receptor 6 (5HT6) (AID 2283253). A digest of the protocol:
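Filter scintillation counting of radioligand displacement from HEK293-expressed 5HT6, 1 hour post-dose, with loss of signal relative to DMSO. Single 25 uM duplicates first, with concentration series for confirmation.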

Test [17] deals with Type-1 angiotensin II receptor (Homo sapiens) (UniProt P30556). In words: NVS_GPCR_hAT1: NovaScreen (NVS) G Protein-Coupled Receptor Assay for human Angiotensin II receptor type 1 (AT1) (AID 2283263). A digest of the protocol: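 Hits from a 25 uM duplicate screen (threshold e.g. 30% inhibition) were run in concentration-response with 50 uM top concentration. Displacement of specific radioligand from KAN-TS membrane preparations measured after 3 h by filter scintillation, DMSO as baseline.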

Test [18] has as its target human Endothelin Receptor Type A (ETA), EDNRA (gene 1909) (UniProt P25101). In words: NVS_GPCR_hETA: NovaScreen (NVS) G Protein-Coupled Receptor Assay for human Endothelin Receptor Type A (ETA) (AID 2283265). A digest of the protocol: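 Binding of radioligand to membrane protein extracted from SH-SY5Y cells was read by filtration and scintillation after 3 h. Compounds were screened at 25 uM in duplicate, with hits followed up in singleton concentration series to 50 uM.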

Test [19] has as its target human Dopamine Receptor D2 (DRD2), DRD2 (gene 1813) (UniProt P14416). The test is described as follows: NVS_GPCR_hDRD2s: NovaScreen (NVS) G Protein-Coupled Receptor Assay for human Dopamine Receptor D2 (DRD2) (AID 2283266). A digest of the protocol: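 Test compound (25 uM, duplicate in the primary screen; concentration series at follow-up) competed with radioligand for human DRD2 in CHO-derived membrane protein. Filter-based scintillation counting was done 1.5 hours after dosing, with loss of signal analysed against DMSO.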

Chain of human Serotonin, 5-Hydroxytryptamine Receptor 7 (5HT7), HTR7 (gene 3363) (P34969 whole entry, looked up): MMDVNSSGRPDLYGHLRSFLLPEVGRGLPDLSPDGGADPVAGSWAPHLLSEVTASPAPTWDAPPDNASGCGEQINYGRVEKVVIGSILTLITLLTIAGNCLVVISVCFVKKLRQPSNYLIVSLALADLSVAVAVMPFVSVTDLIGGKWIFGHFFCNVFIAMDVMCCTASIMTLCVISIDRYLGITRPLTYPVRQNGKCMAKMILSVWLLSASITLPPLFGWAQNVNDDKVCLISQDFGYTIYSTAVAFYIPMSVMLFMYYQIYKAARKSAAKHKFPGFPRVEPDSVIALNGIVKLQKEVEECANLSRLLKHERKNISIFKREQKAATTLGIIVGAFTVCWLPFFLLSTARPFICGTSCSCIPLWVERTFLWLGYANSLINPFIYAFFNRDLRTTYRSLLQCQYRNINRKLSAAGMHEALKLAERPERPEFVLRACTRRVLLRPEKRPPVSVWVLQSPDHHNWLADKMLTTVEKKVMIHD
Chain of human Adenosine A2a Receptor (AdoRA2a), ADORA2A (gene 135) (P29274 whole entry, looked up): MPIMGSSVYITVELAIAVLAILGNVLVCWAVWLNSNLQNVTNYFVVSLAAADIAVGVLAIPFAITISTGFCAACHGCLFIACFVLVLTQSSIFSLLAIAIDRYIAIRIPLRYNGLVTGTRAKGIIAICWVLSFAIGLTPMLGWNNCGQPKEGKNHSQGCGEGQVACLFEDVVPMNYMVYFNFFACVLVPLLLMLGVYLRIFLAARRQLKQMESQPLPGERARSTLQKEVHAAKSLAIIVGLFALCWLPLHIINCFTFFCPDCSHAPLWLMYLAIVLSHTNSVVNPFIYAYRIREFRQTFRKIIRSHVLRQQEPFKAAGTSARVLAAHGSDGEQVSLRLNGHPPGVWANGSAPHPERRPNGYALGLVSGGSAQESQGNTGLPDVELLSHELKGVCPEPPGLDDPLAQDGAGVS
Chain of human Adrenergic, Alpha 2c Receptor (Adra2C), ADRA2C (gene 152) (P18825 whole entry, looked up): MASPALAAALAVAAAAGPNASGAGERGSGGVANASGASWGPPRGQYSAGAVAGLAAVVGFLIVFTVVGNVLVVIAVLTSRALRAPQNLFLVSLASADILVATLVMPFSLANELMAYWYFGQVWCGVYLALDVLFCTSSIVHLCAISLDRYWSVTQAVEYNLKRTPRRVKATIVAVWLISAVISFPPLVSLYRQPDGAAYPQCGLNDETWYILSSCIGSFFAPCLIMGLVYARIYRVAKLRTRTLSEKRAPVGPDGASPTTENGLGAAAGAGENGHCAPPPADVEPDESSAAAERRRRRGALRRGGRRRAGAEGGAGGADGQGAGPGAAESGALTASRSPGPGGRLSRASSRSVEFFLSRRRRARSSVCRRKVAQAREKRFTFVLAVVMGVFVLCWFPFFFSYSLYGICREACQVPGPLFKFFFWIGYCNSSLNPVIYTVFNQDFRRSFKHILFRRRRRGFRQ
Chain of D(1A) dopamine receptor (Homo sapiens) (P21728 whole entry, looked up): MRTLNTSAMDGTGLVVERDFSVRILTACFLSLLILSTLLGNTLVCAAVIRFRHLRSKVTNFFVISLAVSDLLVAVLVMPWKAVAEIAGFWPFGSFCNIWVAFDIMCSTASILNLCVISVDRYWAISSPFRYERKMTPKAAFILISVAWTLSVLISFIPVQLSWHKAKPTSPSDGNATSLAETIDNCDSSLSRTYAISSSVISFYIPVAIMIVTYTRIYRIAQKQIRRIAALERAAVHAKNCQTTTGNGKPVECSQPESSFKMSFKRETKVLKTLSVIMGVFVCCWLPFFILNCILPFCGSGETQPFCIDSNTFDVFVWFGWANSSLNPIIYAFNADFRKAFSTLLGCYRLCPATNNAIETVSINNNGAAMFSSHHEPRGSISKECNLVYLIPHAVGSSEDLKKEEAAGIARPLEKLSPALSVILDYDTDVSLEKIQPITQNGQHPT
Chain of human Adrenergic, Beta 3 Receptor (Adrb3), ADRB3 (gene 155) (P13945 whole entry, looked up): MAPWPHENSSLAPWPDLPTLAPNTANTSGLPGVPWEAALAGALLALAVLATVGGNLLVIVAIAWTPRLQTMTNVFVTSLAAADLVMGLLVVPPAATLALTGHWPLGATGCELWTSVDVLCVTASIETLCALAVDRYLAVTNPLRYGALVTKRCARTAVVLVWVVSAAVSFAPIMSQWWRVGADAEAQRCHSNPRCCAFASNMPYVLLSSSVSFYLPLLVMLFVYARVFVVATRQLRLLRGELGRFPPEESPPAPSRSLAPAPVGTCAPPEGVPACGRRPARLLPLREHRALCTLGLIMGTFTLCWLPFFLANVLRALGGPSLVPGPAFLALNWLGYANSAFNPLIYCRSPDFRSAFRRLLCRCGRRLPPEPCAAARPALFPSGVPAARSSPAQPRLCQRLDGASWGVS
Chain of human Adrenergic, Beta 1 Receptor (Adrb1), ADRB1 (gene 153) (P08588 whole entry, looked up): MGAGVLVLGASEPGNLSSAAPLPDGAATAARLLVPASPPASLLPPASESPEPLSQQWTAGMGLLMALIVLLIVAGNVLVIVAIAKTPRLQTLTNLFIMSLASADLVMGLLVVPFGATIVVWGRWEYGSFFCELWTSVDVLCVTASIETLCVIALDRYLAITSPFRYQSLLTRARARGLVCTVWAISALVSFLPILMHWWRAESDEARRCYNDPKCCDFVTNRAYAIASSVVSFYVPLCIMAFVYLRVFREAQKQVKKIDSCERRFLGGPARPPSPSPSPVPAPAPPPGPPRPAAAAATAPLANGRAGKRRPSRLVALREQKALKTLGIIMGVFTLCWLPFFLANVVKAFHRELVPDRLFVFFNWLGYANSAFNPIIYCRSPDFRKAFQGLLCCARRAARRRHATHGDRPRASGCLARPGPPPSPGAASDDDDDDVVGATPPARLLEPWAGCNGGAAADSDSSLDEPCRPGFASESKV
Chain of human Dopamine Receptor D4.4 (DRD4.4), DRD4 (gene 1815) (P21917 whole entry, looked up): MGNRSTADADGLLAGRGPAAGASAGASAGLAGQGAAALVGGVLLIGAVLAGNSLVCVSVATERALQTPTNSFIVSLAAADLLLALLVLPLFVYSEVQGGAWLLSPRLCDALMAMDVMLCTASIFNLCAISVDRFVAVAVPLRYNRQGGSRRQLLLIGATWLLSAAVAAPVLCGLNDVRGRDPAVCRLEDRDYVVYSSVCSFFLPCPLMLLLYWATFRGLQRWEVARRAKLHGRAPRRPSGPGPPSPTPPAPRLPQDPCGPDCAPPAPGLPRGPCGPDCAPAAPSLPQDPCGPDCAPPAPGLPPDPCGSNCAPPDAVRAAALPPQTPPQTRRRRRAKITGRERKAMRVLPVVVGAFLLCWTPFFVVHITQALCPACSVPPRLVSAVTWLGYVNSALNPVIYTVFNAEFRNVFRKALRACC
Chain of human Serotonin, 5-Hydroxytryptamine Receptor 2A (5HT2A), HTR2A (gene 3356) (P28223 whole entry, looked up): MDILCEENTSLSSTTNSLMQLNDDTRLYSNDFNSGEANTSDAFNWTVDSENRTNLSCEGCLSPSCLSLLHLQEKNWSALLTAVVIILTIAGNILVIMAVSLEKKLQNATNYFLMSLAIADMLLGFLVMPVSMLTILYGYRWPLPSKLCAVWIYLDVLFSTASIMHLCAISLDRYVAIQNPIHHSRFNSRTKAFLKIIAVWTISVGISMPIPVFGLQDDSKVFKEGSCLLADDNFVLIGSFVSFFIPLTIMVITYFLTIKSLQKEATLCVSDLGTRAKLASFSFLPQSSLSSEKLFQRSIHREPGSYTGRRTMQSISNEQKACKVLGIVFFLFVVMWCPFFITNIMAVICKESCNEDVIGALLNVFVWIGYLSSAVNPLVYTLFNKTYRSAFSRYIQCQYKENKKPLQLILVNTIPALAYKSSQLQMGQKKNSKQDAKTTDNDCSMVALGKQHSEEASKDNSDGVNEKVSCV
Chain of Beta-2 adrenergic receptor (Homo sapiens) (P07550 whole entry, looked up): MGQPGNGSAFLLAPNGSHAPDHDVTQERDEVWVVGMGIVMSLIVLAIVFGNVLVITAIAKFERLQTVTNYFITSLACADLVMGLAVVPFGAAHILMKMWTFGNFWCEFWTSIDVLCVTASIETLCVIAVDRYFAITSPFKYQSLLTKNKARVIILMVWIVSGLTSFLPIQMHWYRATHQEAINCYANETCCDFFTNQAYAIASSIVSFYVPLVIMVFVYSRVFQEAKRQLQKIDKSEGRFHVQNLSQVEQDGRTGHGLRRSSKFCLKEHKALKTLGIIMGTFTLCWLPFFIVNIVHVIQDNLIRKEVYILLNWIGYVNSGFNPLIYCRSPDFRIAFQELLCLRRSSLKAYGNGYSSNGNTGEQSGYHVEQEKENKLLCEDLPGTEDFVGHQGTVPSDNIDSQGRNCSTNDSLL

Regarding `CC(C)(C)CC(C)(C)c1ccc(O)cc1`, the values for the AC50 in test [1] and in [3] were 34.1 µM (active) and 25 µM (active), respectively. In addition, the call in test [2] was inactive.
On to `Oc1c(I)cc(I)cc1I`, for which the result in test [2] and in test [4] was inactive.
Take `CCOP(=S)(OCC)Oc1nc(Cl)c(Cl)cc1Cl`: in [1], the molecule was classed as inactive.
Consider `O=C1C2(Cl)C3(Cl)C4(Cl)C(Cl)(Cl)C5(Cl)C3(Cl)C1(Cl)C5(Cl)C24Cl` (stereo unspecified), for which the call in test [5] and in [4] was inactive. Further, the AC50 in test [1] was 1.04 µM (active); in test [2], 0.11 µM (active); in test [6], 0.978 µM (active).
As for `CCN1CCC2(CC1)COc1cc3c(cc12)N(C(=O)c1ccc(-c2ccc(-c4nnc(C)o4)cc2C)cc1)CC3`, the AC50 is 10.2 µM (active) in [7]; 1.79 µM (active) in test [8]; 23.4 µM (active) in test [5]; 23.4 µM (active) in [1]; 13.9 µM (active) in test [9]; 14.3 µM (active) in test [3]. Besides, the AC50 in [10] is 23.4 µM (active); in test [13], 32.2 µM (active); in test [4] it was 5.49 µM (active). Moreover, the result in test [11] and in test [12] was inactive.
With `O=C(c1ccccc1)C(Cl)Cl`, the molecule was classed as inactive in [4].
`Nc1cccc2ccccc12`: the AC50 in [4] was 37.8 µM (active).
As to `CCNc1nc(NC(C)(C)C)nc(SC)n1`, the values for the AC50 in test [14] and in [2] were 17.8 µM (active) and 17.4 µM (active), respectively.
Regarding `CC(=O)[O][Hg][c]1ccccc1`, the AC50 in [7] is 19.1 µM (active); in test [8], 6 µM (active); in test [5] it was 0.791 µM (active); in test [15], 31.4 µM (active); in test [16], 1.32 µM (active); in test [14] it was 25 µM (active). Further, the half-maximal activity concentration (AC50) in test [1] is 0.577 µM (active); in test [2], 6.98 µM (active); in test [9], 20.1 µM (active); in test [6], 0.993 µM (active); in test [3], 0.252 µM (active); in [10], 0.934 µM (active). Further, the AC50 in test [11] is 6.02 µM (active); in [17], 15.1 µM (active); in test [12], 0.794 µM (active); in test [18], 1.07 µM (active); in test [19], 0.428 µM (active); in test [13], 1.18 µM (active). The AC50 in [4] is 0.104 µM (active).
Turning to `CN(C)N=O`, the result in test [11] was inactive.

For the origin of these results see PubChem BioAssay (EPA / NIEHS).
